Laboratory results taken from PubChem BioAssay (NCI).
Values joined by “and” are separate entries in the source; they are usually repeats but may differ in a detail not shown here. Equal entries are not always repeated. About 83,000 compounds went through this panel and 20% of them were active in at least one assay; those are over-represented in the sample as a whole.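 In brief: 96-well plates, 48 h treatment, single concentration, percent growth endpoint.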 Values without a mark were called inactive. Active and inactive are the calls of the source. The calls were made as follows: active = growth percent below 10; inactive = the rest.

test system: HL-60(TB) leukemia; assay: NCI-60 one-dose screen, 48 h (100 = growth as untreated, 0 = no growth, -100 = all killed); settings: 10 µM unless noted

| SMILES | growth |
| --- | --- |
| Cn1cnc2c1c(=O)n(CCC(=O)Nc1ccc(F)cc1)c(=O)n2C | 113% |
| C=CC(=O)N1CCC[C@H](n2c(=O)n(-c3ccc(Oc4ccccc4)cc3)c3c(N)ncnc32)C1 | 92.4% |
| Cc1nc2sc(C(=O)Nc3ccccc3)c(N)c2cc1C(=O)c1ccccc1 | 21.8% |
| CN(C)c1ccc(/C=C/C(=O)c2ccc(-n3cc(CN4CCN(c5cc6c(cc5F)c(=O)c(C(=O)O)cn6C5CC5)CC4)nn3)cc2)cc1 | 84.6% |
| Cc1c[n+](Cc2ccc3ccccc3c2)cn1Cc1ccc2ccccc2c1 | -56.3% (active) |
| Fc1cc2c(cc1Cl)N(c1ncnc3ccc(-c4ccc5n[nH]nc5c4)cc13)CC2 | 69.3% |
| Clc1ccc2c(c1)c(-c1ccccc1)nc1nncn12 | 112% |
| COc1ccc(OC)c(/C=N/Nc2ncnc3c2c(C)nn3C)c1 | 88.9% |
| C=CCn1c(SCC(=O)Nc2ccc(C(=O)/C=C/c3ccc(Cl)cc3)cc2)nnc1-c1cc(-c2ccc(S(N)(=O)=O)cc2)nc2ccccc12 | 75.7% |
| O=C1CC23OC4ON=C(Br)C4C2C(O)c2ccccc2N13 (centres undefined) | 102% |
| Cc1ccc(C(O)C2=CC(=O)c3ccccc3C2=O)cc1 (centres undefined) | 92.1% |
| O=S(=O)(NCCNc1cc(-c2c(-c3cccc(O)c3)nc3sccn23)ccn1)c1ccc(C(F)(F)F)cc1 | 15.7% |
| CCCC(=O)Oc1ccc(/C(=C(\C)c2ccc(OC)cc2)c2ccc(OCCN3CCCCC3)cc2)cc1 | 89.6% |
| O=C(Nc1ccccc1)Oc1c(Cl)c(Cl)c(Cl)c(Cl)c1Cl | 86.8% and 92.2% |
| Nc1cc(N)ncn1 | 47.3% |
| [2H]c1nc(Nc2ncc(F)c(-c3cc(F)c4nc(C)n(C(C)C)c4c3)n2)c([2H])c([2H])c1CN1CCN(C([2H])([2H])C([2H])([2H])[2H])CC1 | 34.6% |
| Cc1cccc(NC(=O)N/C(N)=N/c2nc(C)c(C)s2)c1 | 19.5% |
| CC(C)C/C=C/C=C/C(=O)N[C@@H](CC(N)=O)C(=O)N[C@@H]1C(=O)N[C@H](c2ccc(O)cc2)C(=O)N[C@H](CCCN)C(=O)N[C@H]([C@@H](C)O)C(=O)N[C@H](c2ccc(O)cc2)C(=O)N[C@H](c2ccc(O)cc2)C(=O)N[C@H]([C@H](C)O)C(=O)N[C@H](Cc2ccccc2)C(=O)N[C@H](CCCN)C(=O)N[C@H](c2ccc(O[C@H]3O[C@@H](CO)[C@@H](O)[C@@H](O)[C@H]3O[C@@H]3O[C@H](CO)[C@H](O)[C@H](O)[C@@H]3O)cc2)C(=O)N[C@H]([C@H](C)O)C(=O)N[C@H](c2ccc(O)cc2)C(=O)NCC(=O)N[C@H](CC(C)C)C(=O)N[C@H](C)C(=O)N[C@H](c2ccc(O)c(Cl)c2)C(=O)O[C@@H]1C(N)=O | 72.1% |
| CCSc1nnc(NC(=O)COc2ccc(Cl)cc2C)s1 | 108% |
| O=C(O)C1C2CC3C(OC(=O)C31)C2Br (centres undefined) | 97% and 103% |

| SMILES | growth |
| --- | --- |
| NC(=S)c1c(N)n(C2OC(CO)C(O)C2O)c2ncnc(N)c12 (centres undefined) | -43.6% (active) |
| CCCCCCCCCCCCCCCCNC(=O)Nc1ccc2ccccc2c1 | 95% |
| Cc1ccc(-c2cc(O)c(-c3ccc(C)cc3C)cc2O)c(C)c1 | 21.2% |
| CC(C)N=c1cc2n(-c3ccc(Cl)cc3)c3ccccc3nc-2cc1Nc1ccc(Cl)cc1 | -6.14% (active) and -2.06% (active) and -36.3% (active) |
| Cc1c(O)c(N=Nc2ccc(C(=O)O)c(O)c2)c2ccccc2c1O | 77.4% |
| COc1ccc(C(=O)c2cc(C)c(OC)c(C)c2)c(OC)c1O | -25.8% (active) |
| CN1CCN(CC#CCNC(=O)[C@]23CCC(C)(C)C[C@H]2C2=CC[C@@H]4[C@@]5(C)Cc6c([nH]c7ccccc67)C(C)(C)[C@@H]5CC[C@@]4(C)[C@]2(C)CC3)CC1 | 49.4% |
| CCOC(=O)c1cc(C(=O)c2ccc(OC)c(OC)c2)n2ccc(-c3ccccn3)cc12 | 110% |
| O=[N+]([O-])c1cc(S(=O)(=O)c2ccc(F)c([N+](=O)[O-])c2)ccc1F | 59.9% |
| O=C(Nc1cccc(Cl)c1)c1cc2ccccc2cc1O | 5.85% (active) and -13.6% (active) |
| O=c1[nH]c2ccccc2n1C1CCN(CCOc2ccccc2)CC1 | 50% |
| c1ccc2c(c1)Oc1cccnc1-n1nccc1-2 | 101% |
| CC[C@]1(O)C[C@@H]2CN(Cc3c([nH]c4ccccc34)[C@@](C(=O)OC)(c3cc4c(cc3OC)N(C)[C@H]3[C@@](O)(C(=O)OC)[C@H](OC(C)=O)[C@]5(CC)[C@@H]6C[C@@H]6CN6CC[C@]43[C@@H]65)C2)C1 | -36.5% (active) |
| Fc1ccc(Nc2nc3nonc3nc2Nc2ccc(F)cc2)cc1 | -17.6% (active) |
| Cc1nn(-c2ccccc2)c2nc3nc4c(c(N)c3c(-c3ccc(Cl)cc3)c12)CCCC4 | 104% |
| CC(C)N(Cc1ccc(CN(C(=O)CCl)C(C)C)cc1)C(=O)CCl | -46% (active) |
| O=C(O)c1cn(C2CC2)c2cc(N3CCN(C(=O)c4cc(-c5ccc(Cl)cc5)nc5ccccc45)CC3)c(F)cc2c1=O | 101% |
| C#Cc1cccc(NC(=O)c2ccc(NC(=O)CCl)cc2)c1 | 11.7% [8.25 µM] |
| O=[N+]([O-])c1ccc(C2N(Cc3ccc(Cl)cc3)CCN2Cc2ccc(Cl)cc2)cc1 | 86.9% |
